Where “and” joins values, the source holds several entries; their conditions need not be identical. Equal entries are not always repeated. Records with an inconclusive call do not appear. Values without a mark were called inactive. Calls of active or inactive are those of the source. Calls come from the whole dose curve; as a rule, active = well fitted cell-killing curve with a large enough effect in the repeat runs; inconclusive = weak or mixed curves; inactive = flat fitted curve, though single readings scatter.
Assay: qHTS assay to identify small molecule antagonists of the TGF-beta/Smad signaling pathway - cell viability counter screen (AID 1346824); note: nearly all actives have a fitted effect of over 50% in size
Details: SBE-bla HEK293T viability, CellTiter-Glo luminescence; series mostly up to 76.8 µM; viability change, negative = cytotoxic: at the top concentration
Description: U.S. Tox21 Program National Center for Advancing Translational Sciences [NCATS] NIH Chemical Genomics Center [NCGC] U.S. Environmental Protection Agency [EPA] National Institutes of Environmental Health Sciences [NIEHS] National Toxicology Program [NTP] U.S. Food and Drug Administration [FDA] Tox21 Assay Overview: Transforming growth factor beta (TGF-beta) superfamily consists of a large number of structurally related dimeric proteins that act as hormones or local mediators in regulating a wide range of biological functions. This superfamily includes TGF-betas themselves, the bone morphogenetic proteins (BMPs) and the activins. These ligands induce oligomerization of serine/threonine receptor kinases and phosphorylate the cytoplasmic signaling molecules of Smad protein family. CellSensor SBE-bla HEK 293T cell line (Life Technologies, Carlsbad, CA), responsive to TGF-beta was used to screen Tox21 10K compound library for identification of agonists/antagonists of the Smad signaling pathway. This cell line contains a beta-lactamase reporter gene under control of the Smad binding element (SBE) stably integrated into HEK 293T cells. Also cytotoxicity of the compounds was tested in parallel by measuring the cell viability using CellTiter-Glo assay system in the same wells.
Tox21 Assay Protocol Summary: SBE-bla HEK 293T cells were dispensed at 4,000/well in 5 uL of assay medium into black wall/clear-bottom 1536-well plates using a Multidrop Combi (ThermoFisher Scientific, Waltham, MA) dispenser. After the assay plates were incubated at 37 C and 5% CO2 for an overnight, 23 nL of compounds dissolved in DMSO, positive controls or DMSO only was transferred to the assay plate by a Pintool station (Kalypsys, San Diego, CA). Compound transfer was followed by the addition of 1 uL of 0.25 ng/mL TGF-beta1 or assay buffer using two separate tips of Flying Reagent Dispenser (FRD, Aurora Discovery, San Diego, CA). The assay plates were incubated at 37 C and 5% CO2 for 5 hr. One uL of LiveBLAzer B/G FRET substrate (Life Technologies) was added using a Flying Reagent Dispenser (FRD, Aurora Discovery, San Diego, CA) and the plates were incubated at room temperature for 2 hr. Fluorescence intensity (405 nm excitation, 460 nm and 530 nm emissions) was measured using an Envision plate reader (PerkinElmer, Shelton, CT). For cytotoxicity read, 4 uL of CellTiter-Glo reagent (Promega Corporation, Madison, WI) was added to each well of the assay plates using FRD. After 30 min incubation at room temperature, the luminescence intensity was measured using ViewLux plate reader (PerkinElmer).
% is set by controls: 0 for no effect and ±100 for the full control effect; potency is the fitted concentration of half-maximal effect.

SMILES | viability change, negative = cytotoxic | Potency
CC(C)(C)NCC(O)c1cc(Cl)c(N)c(C(F)(F)F)c1 (stereo not given) | -15.6% [at 35.3 µM] | 
O=S(=O)(Cl)Cl | -1.23% | 
CCCCCBr | 11.5% | 
O=C(O)C(Cl)(Cl)Br | -9.42% | 
O=C(NC(=O)c1cc(F)c(F)cc1Cl)Nc1cc(F)ccc1N1CCC(C(=O)O)CC1 | 2.38% [at 35.3 µM] | 
O=[N+]([O-])c1cc(Cl)c(Cl)cc1Cl | -4.58% | 
Nc1ccc2c(c1)Cc1ccccc1-2 | 1.69% | 
CC(Cc1ccccc1)NCc1ccccc1Cl (stereo not given) | -1.85% [at 35.3 µM] | 
CC(C)c1ccc(OP(=O)(Oc2ccc(C(C)C)cc2)Oc2ccc(C(C)C)cc2)cc1 |  | inactive
Cc1ccc2c(C)cccc2c1 | -0.789% | 
O=C(O)CCCOc1ccc(Cl)cc1Cl |  | inactive
CC[N+]1(CCOC(=O)C(O)(c2ccccc2)c2ccccc2)CCCCC1 | -1.25% [at 35.3 µM] | 
O=C([O-])c1ccccn1.O=C([O-])c1ccccn1.O=C([O-])c1ccccn1.[Cr+3] | -8.56% | 
CCN(C(C)=O)c1cccc(-c2ccnc3c(C#N)cnn23)c1 | -5.14% [at 35.3 µM] | 
CCCC[P+](CC)(CCCC)CCCC (tested in a mixture with another compound) | -3.49% | 
CC1(C)CC(=O)CC(C)(C)N1[O] | -18.1% | 
OCCCl | 10.4% | 
CC(O)CN1CCN(CC(=O)[O-])CCN(CC(=O)[O-])CCN(CC(=O)[O-])CC1.[Gd+3] (stereo not given) | 1.43% [at 35.3 µM] | 
O=C(O)COc1cc(Cl)c(Cl)cc1Cl |  | inactive
[Cl-].[Cl-].[Hg+2] |  | 24.4 µM (active) and 54.9 µM (active)

SMILES | viability change, negative = cytotoxic | Potency
COc1cc(CC(C)N)c(OC)cc1Br (stereo not given) | 5.53% | 
NCCc1cc(O)c(O)cc1O | 0.184% [at 35.3 µM] | 
COc1cc(CC#N)cc(OC)c1OC | -1.03% [at 35.3 µM] | 
CN1CC[C@]23c4c5ccc(O)c4O[C@H]2[C@@H](O)C=C[C@H]3[C@H]1C5 | -4.02% | 
O=C(N[C@H]1CN2CCC1CC2)c1ccc2c(c1)OCCO2 | 2.95% | 
CC(C)OC(=O)Cc1ccccc1 | 3.56% | 
Cc1cnc(C2=NC(C)(C(C)C)C(=O)N2)c(C(=O)O)c1 (stereo not given) | -3.34% | 
FC(Cl)(Cl)C(F)(Cl)Cl | 4.16% | 
CCOC(C(=O)OCCN(C)C)(c1ccccc1)c1ccccc1 | 9.59% [at 35.3 µM] | 
CCCC1CCCCN1 (stereo not given) | -2.88% [at 35.3 µM] | 
C[CH2][Hg][S]c1ccccc1C(=O)O |  | 43.6 µM (active) and 19 µM (active)
CCC(=O)O[C@@H]1C=C2CCC3C(CCC4(C)C3CC[C@@H]4OC(=O)CC)C2CC1 (stereo not given in full) | 0.627% [at 35.3 µM] | 
NC(=O)CF | 24.2% | 
CCCCNC(=O)OCC#CI | -15% | 
CCC1(C2=NCCN2)Cc2ccccc2O1 (stereo not given) | -0.0914% [at 35.3 µM] | 
CC1(C)[C@H](C(=O)O[C@H](C#N)c2cccc(Oc3ccccc3)c2)[C@@H]1C=C(Br)Br | -15.9% | 
CN1C[C@H](C(=O)N[C@]2(C)O[C@@]3(O)[C@@H]4CCCN4C(=O)[C@H](Cc4ccccc4)N3C2=O)C=C2c3cccc4[nH]cc(c34)C[C@H]21 |  | inactive
Nc1c(Br)cc(Br)c2c1C(=O)c1ccccc1C2=O | 4.07% [at 15.8 µM] | 
CCCC[N+]1(C)[C@@H]2CC(OC(=O)[C@H](CO)c3ccccc3)C[C@H]1[C@@H]1O[C@@H]12 (stereo not given in full) | -18.9% [at 35.3 µM] | 
CCCCCCCCCCCC[N+](C)(C)CCOc1ccccc1 |  | 43.7 µM (active)

— PubChem BioAssay (Tox21)
